Records with an inconclusive call do not appear. Calls of active or inactive are those of the source. Rule for the calls, unless noted: active = hit-call score of the fitted dose curve at least 0.9, where 1 is the maximum; inconclusive = response in the unintended direction; inactive = score below 0.9.

The target in test [1] is Bile acid receptor (Homo sapiens) (UniProt Q96RI1). The test is described as follows: OT_FXR_FXRSRC1_0480: Odyssey Thera (OT) 8-hour HEK293T Protein-Complementation Assay for Farnesoid X receptor/SRC-1 Co-activator (AID 2283383). An outline of the steps:
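Binding of FXR to coactivator SRC-1 was read as fluorescence from a reconstituted split reporter in HEK293T cells, 8 h after chemical addition. Only increases in signal versus DMSO were fit.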

Test [2] can be described thus: CEETOX_H295R_11DCORT: CeeTox H295R High-throughput Steroidogenesis Assay for 11-Deoxycortisol (11DCORT) (AID 2283432; active = hit-call score of the fitted dose curve at least 0.9, where 1 is the maximum; inactive = score below 0.9;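 note: 11-deoxycortisol secreted into the medium measured by LC-MS/MS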). The settings on record: actives raise or lower the signal. An outline of the steps:
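Steroidogenesis in human H295R cells: 48 h chemical exposure after forskolin priming, 11-deoxycortisol measured by LC-MS/MS.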

A short description of test [3]: CEETOX_H295R_OHPREG: CeeTox H295R High-throughput Steroidogenesis Assay for OH-Pregnenolone (OHPREG) (AID 2283434; active = hit-call score of the fitted dose curve at least 0.9, where 1 is the maximum; inactive = score below 0.9). The settings on record: actives raise or lower the signal. The method, boiled down:
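H295R, 10 uM forskolin pre-stim 48 h; test chemical 48 h, 0.1% DMSO final. MTBE extraction, reverse-phase C18 HPLC-ESI+ MS/MS of medium. Gain/loss vs DMSO; viability by MTT in same wells.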

Test [4] in a line: CEETOX_H295R_OHPROG: CeeTox H295R High-throughput Steroidogenesis Assay for OH-Progesterone (OHPROG) (AID 2283435; active = hit-call score of the fitted dose curve at least 0.9, where 1 is the maximum; inactive = score below 0.9;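 note: 17alpha-hydroxyprogesterone secreted into medium measured by HPLC-MS/MS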). The settings on record: actives raise or lower the signal. An outline of the steps: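 Medium steroid levels read by LC-MS/MS after 48 h chemical treatment (0.1% DMSO) of human adrenal H295R cells that had been forskolin-primed (10 uM, 48 h). Gain or loss fitted against DMSO; MTT cytotoxicity checked per well.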

Test [5] in a line: CEETOX_H295R_CORTIC: CeeTox H295R High-throughput Steroidogenesis Assay for Corticosterone (CORTIC) (AID 2283437; active = hit-call score of the fitted dose curve at least 0.9, where 1 is the maximum; inactive = score below 0.9;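 note: corticosterone secreted into medium quantified by mass spectrometry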). The settings on record: actives raise or lower the signal. The method, boiled down: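 48 h forskolin (10 uM) prestim, then 48 h chemical exposure, final DMSO 0.1%. Readout: corticosterone in medium by LC-MS/MS after MTBE extraction. Gain/loss fit vs DMSO; MTT viability in same wells.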

A short description of test [6]: CEETOX_H295R_CORTISOL: CeeTox H295R High-throughput Steroidogenesis Assay for Cortisol (AID 2283438; active = hit-call score of the fitted dose curve at least 0.9, where 1 is the maximum; inactive = score below 0.9;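 note: cortisol secreted into medium quantified by LC-MS/MS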). The settings on record: actives raise or lower the signal. An outline of the steps:
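Cortisol measured by HPLC-MS/MS after MTBE extraction of medium from H295R cells exposed 48 h to chemical (0.1% DMSO), following 48 h prestimulation with 10 uM forskolin. Viability assessed by MTT in the same wells.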

Test [7] in a line: CEETOX_H295R_DOC: CeeTox H295R High-throughput Steroidogenesis Assay for DOC (AID 2283439; active = hit-call score of the fitted dose curve at least 0.9, where 1 is the maximum; inactive = score below 0.9). The settings on record: actives raise or lower the signal. An outline of the steps:
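11-Deoxycorticosterone quantified in medium by MTBE extraction and HPLC-MS/MS after 48 h chemical exposure (0.1% DMSO) of forskolin-primed (10 uM, 48 h) H295R cells. Same-well MTT viability; data fitted bidirectionally against DMSO.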

Test [8] in a line: CEETOX_H295R_PROG: CeeTox H295R High-throughput Steroidogenesis Assay for Progesterone (PROG) (AID 2283442; active = hit-call score of the fitted dose curve at least 0.9, where 1 is the maximum; inactive = score below 0.9;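 note: human H295R adrenal cells primed with 10 µM forskolin before dosing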). The settings on record: actives raise or lower the signal. The method, boiled down: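 H295R human adrenal cells were prestimulated with 10 uM forskolin for 48 h, then exposed to test chemical (0.1% DMSO final) for 48 h. Medium progesterone was MTBE-extracted and quantified by HPLC-MS/MS, with bidirectional fitting against DMSO.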

In test [9] the test system is Sodium/Iodide Symporter (NIS), SLC5A5 (gene 6528). The test is described as follows: CPHEA_Stoker_NIS_Inhibition_RAIU: CPHEA's Radioactive Iodide Uptake (RAIU) Assay for Sodium/Iodide Symporter (NIS) Inhibition, Stoker and Laws Labs (AID 2283841). The method, boiled down:
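Test chemicals, six concentrations from 0.001 to 100uM in 0.5% DMSO, were co-incubated with carrier-free 125I (final 329pM) on hNIS-HEK293T-EPA monolayers in pH 7.4 HEPES-buffered HBSS. Plates stood 2 hours at room temperature, then were washed cold and counted.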

Test [10] is described as follows: CPHEA_Stoker_NIS_Cytotoxicity: Cytotoxicity Assessment for CPHEA's Radioactive Iodide Uptake (RAIU) Assay for Sodium/Iodide Symporter (NIS) Inhibition, Stoker and Laws Labs (AID 2283897). The method, boiled down: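 Viability in hNIS-HEK293T-EPA cells is scored as a drop in luciferase-detected ATP following 2-hour room-temperature exposure (0.001–100uM; triplicate wells, three cell passages), with DMSO as negative control.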

The target of test [11] is human Phosphodiesterase 10 (PDE10), PDE10A (gene 10846) (UniProt Q9Y233). The test is described as follows: NVS_ENZ_hPDE10: NovaScreen (NVS) Enzymatic Assay for human Phosphodiesterase 10 (PDE10) (AID 2283195). The method, boiled down: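 Biochemical single-readout PDE10A assay, cell-free, extracted protein. Compounds first screened at 25 uM in duplicate, hits then titrated to 50 uM max. Activity measured after 1 h; loss-of-signal fitted against DMSO negative control.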

Test [12] in a line: CCTE_Padilla_ZF_Score.General: CCTE's 144 Hour Post-fertilization zebrafish Assay Score for General Malformation, Padilla Lab (AID 2284411; active = hit-call score of the fitted dose curve at least 0.9, where 1 is the maximum; inactive = score below 0.9). An outline of the steps: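 Malformation, death and hatching were scored at 6 dpf by two blinded observers under a stereo microscope. Embryos were dosed singly from 6-8 hpf in sealed plates of 10% Hanks' at 26C and rinsed on 5 dpf; DMSO baseline.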

For test [13], the target named is rat Peripheral-type Benzodiazepine Receptor (PBR), Tspo (gene 24230) (UniProt P16257). In words: NVS_MP_rPBR: NovaScreen (NVS) Membrane Protein Assay for rat Peripheral-type Benzodiazepine Receptor (PBR) (AID 2283335). An outline of the steps:
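Competitive displacement of specific radioligand from rat kidney membrane PBR, read by filtration and scintillation after 1 h. Compounds first tested at 25 uM in duplicate, then in concentration series; signal loss relative to DMSO.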

Test [14] deals with Thyroperoxidase (TPO), gene 54314. The test is described as follows: CCTE_Simmons_AUR_rTPO: CCTE's Amplex UltraRed Assay for Thyroperoxidase (TPO) Inhibition, Simmons Lab (AID 2283662).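 For AC50: potency for loss of signal meaning inhibition of peroxidase activity.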 The method, boiled down:
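Endpoint is decreased Amplex UltraRed fluorescence after a 30-min, 37C reaction of rat thyroid microsomes with 300 uM H2O2. Eight test concentrations (5 nM–87.5 uM final) in 0.5% DMSO, three biological replicates each.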

Test [15] can be described thus: CCTE_Simmons_CellTiterGLO_HEK293T: Viability Assessment in CCTE's Assays for Thyroperoxidase (TPO) Inhibition, Simmons Lab (AID 2283665). The method, boiled down:
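Luciferase-coupled ATP content after 24 h exposure gives viability; 8-point series from 5 nM to 87.5 uM final in 0.5% DMSO. Human HEK293T cells, 1% FBS medium, three biological replicates, dichlone positive control.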
On the technique in general: In ATP-based viability assays light output follows the ATP content of the culture.

For test [16], the target named is Luciferin 4-monooxygenase (Photinus pyralis) (UniProt P08659). In words: CCTE_Simmons_QuantiLum_inhib_2: CCTE's Firefly Luciferase Inhibition Assay, Simmons Lab (AID 2283767). The method, boiled down:
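Eight test concentrations, 5 nM up to 87.5 uM final, preincubated 30min at 37C in the dark with purified luciferase (0.5% DMSO final). Detection reagent (150uM D-luciferin, 147uM dATP, 75uM CoA, pH 7.8) injected per well before kinetic luminescence read; three replicates.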

In test [17] the target is Nuclear receptor subfamily 1 group I member 2 (Homo sapiens) (UniProt O75469). In words: NVS_NR_hPXR: NovaScreen (NVS) Nuclear Receptor Binding Assay for human Pregnane X Receptor (PXR) (AID 2283365).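 Note: a drop in FRET signal versus DMSO baseline means the compound binds.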 The method, boiled down: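 Cell-free binding assay with extracted human PXR protein, read by TR-FRET 2 h after dosing; loss of signal relative to DMSO baseline indicates binding. Primary screen at 25 uM in duplicate, actives retested in concentration series.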

In test [18] the target is Peroxisome proliferator-activated receptor gamma (Homo sapiens) (UniProt P37231). In words: OT_PPARg_PPARgSRC1_0480: Odyssey Thera (OT) 8-hour Protein-Complementation Assay for Peroxisome Proliferator-activated Receptor Gamma / SRC-1 Co-activator (AID 2283387).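 Note: nuclear to cytoplasmic split Venus YFP fluorescence ratio reporting PPARg SRC-1 interaction.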 An outline of the steps:
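Split-YFP (IFP1/IFP2) PPARg/SRC-1 reporter, HEK293T, 37 °C, 5% CO2; 8 h compound; formaldehyde fix + Draq5; high-content imaging, N/C ratio, ≥350 cells/image, positive direction vs DMSO.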

Test [19] shares this target. The test is described as follows: NVS_NR_hPPARg: NovaScreen (NVS) Nuclear Receptor Binding Assay for human Peroxisome Proliferator-activated Receptor gamma (PPARg) (AID 2283370). The method, boiled down:
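Cell-free binding to extracted PPARg protein, read by fluorescence polarization 2 h after dosing; loss of signal relative to DMSO baseline marks displacement. Primary screen in duplicate at 25 uM, actives retested in concentration series.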

Test [20] concerns the target Nucleoli Translocation, AR (gene 367) (UniProt P10275). The test is described as follows: UPITT_HCI_U2OS_AR_TIF2_Nucleoli_Antagonist: University of Pittsburgh U2OS Androgen Receptor-Transcriptional Intermediary Factor 2 (AR-TIF2) Antagonism High Content Imaging Assay for Nucleoli Translocation (AID 2283997). An outline of the steps:
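Compounds are added at 20 uM final concentration in 0.2% DMSO to U2OS cells carrying AR-RFP and TIF2-GFP fusions. Nucleolar AR-RFP fluorescence is then quantified by automated imaging. Antagonism is fitted positively against DHT baseline.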

Chain of Peroxisome proliferator-activated receptor gamma (Homo sapiens) (P37231 whole entry, looked up): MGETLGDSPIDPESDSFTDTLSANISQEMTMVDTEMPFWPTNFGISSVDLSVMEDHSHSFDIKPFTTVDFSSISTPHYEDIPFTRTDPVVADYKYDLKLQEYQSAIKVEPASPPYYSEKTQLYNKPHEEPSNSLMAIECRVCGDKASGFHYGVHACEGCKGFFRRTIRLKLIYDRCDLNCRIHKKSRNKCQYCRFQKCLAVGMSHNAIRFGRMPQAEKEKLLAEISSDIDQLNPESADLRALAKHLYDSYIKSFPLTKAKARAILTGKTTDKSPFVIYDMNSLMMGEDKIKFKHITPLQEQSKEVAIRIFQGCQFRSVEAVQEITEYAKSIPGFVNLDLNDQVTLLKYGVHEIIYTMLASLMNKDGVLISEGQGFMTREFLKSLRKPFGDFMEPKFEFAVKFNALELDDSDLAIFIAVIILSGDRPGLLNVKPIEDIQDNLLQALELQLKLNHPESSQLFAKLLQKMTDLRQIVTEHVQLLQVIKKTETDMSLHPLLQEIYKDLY
Chain of Luciferin 4-monooxygenase (Photinus pyralis) (P08659 whole entry, looked up): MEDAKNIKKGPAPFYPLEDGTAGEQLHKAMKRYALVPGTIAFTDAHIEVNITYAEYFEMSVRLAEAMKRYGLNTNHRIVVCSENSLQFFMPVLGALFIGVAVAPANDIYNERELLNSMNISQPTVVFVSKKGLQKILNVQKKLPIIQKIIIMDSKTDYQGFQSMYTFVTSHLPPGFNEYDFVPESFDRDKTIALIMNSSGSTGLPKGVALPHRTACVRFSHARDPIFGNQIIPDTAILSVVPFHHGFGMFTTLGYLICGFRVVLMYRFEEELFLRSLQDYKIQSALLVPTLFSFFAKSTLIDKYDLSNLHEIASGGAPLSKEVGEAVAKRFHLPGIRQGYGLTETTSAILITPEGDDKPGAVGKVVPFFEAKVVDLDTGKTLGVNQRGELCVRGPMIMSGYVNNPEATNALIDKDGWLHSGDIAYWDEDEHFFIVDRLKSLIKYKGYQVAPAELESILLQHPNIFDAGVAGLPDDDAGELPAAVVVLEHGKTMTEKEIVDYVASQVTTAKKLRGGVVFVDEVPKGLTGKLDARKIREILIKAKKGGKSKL
Chain of Nuclear receptor subfamily 1 group I member 2 (Homo sapiens) (O75469 whole entry, looked up): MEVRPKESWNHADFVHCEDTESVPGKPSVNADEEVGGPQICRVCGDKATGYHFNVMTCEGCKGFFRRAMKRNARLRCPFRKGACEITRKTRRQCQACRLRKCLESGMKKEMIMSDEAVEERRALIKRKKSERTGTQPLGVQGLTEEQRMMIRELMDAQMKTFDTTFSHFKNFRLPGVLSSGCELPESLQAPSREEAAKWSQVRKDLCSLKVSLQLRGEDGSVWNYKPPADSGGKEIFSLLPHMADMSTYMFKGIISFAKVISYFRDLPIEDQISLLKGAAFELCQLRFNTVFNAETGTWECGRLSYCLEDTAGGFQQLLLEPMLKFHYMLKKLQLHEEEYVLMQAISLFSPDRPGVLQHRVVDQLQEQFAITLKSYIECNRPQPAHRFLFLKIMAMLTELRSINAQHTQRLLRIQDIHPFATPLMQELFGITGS
Chain of human Phosphodiesterase 10 (PDE10), PDE10A (gene 10846) (Q9Y233 whole entry, looked up): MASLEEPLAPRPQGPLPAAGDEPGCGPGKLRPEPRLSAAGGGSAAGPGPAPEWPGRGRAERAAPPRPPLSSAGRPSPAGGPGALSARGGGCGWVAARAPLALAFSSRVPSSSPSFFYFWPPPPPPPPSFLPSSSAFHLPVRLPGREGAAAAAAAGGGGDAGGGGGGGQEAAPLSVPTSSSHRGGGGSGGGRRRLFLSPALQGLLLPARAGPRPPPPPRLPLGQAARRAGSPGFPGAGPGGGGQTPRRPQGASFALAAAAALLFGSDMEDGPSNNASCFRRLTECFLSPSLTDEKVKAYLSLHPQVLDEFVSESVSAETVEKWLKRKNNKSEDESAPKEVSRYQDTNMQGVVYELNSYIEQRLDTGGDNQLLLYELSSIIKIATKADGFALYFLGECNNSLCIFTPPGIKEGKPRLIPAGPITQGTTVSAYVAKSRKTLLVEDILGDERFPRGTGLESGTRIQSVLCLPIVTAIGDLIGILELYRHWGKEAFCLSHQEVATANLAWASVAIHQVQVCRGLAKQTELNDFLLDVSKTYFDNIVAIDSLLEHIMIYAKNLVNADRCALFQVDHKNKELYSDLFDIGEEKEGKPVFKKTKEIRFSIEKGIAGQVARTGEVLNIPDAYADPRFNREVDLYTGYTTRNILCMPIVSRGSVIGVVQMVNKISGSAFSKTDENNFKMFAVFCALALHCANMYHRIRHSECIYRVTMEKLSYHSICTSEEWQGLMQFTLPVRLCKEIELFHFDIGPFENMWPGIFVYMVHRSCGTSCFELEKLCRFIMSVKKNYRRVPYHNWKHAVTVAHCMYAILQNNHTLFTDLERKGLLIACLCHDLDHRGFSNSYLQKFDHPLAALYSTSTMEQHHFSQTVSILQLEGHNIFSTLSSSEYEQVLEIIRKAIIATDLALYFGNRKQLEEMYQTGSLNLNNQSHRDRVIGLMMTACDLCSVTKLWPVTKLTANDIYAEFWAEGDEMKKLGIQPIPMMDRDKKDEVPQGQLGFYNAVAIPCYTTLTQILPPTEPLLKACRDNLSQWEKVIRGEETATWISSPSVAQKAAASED
Chain of Bile acid receptor (Homo sapiens) (Q96RI1 whole entry, looked up): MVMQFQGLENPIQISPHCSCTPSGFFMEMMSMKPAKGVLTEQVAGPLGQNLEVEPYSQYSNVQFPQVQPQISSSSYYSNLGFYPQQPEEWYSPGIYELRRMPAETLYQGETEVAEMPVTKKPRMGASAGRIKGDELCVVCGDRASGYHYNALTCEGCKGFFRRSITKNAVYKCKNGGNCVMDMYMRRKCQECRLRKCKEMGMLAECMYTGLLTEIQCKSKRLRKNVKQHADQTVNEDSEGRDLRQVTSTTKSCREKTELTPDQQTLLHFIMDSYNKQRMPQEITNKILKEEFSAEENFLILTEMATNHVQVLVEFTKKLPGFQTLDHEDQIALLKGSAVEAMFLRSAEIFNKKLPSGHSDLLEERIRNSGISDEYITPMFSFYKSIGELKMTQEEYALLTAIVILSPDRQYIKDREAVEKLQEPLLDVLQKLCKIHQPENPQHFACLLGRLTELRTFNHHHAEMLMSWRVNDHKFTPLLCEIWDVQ
Chain of rat Peripheral-type Benzodiazepine Receptor (PBR), Tspo (gene 24230) (P16257 whole entry, looked up): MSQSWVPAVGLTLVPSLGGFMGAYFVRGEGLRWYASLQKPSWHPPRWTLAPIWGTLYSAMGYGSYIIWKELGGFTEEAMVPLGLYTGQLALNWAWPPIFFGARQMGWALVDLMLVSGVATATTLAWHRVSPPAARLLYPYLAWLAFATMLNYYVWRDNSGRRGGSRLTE
Chain of Nucleoli Translocation, AR (gene 367) (P10275 whole entry, looked up, the tested form may be a part): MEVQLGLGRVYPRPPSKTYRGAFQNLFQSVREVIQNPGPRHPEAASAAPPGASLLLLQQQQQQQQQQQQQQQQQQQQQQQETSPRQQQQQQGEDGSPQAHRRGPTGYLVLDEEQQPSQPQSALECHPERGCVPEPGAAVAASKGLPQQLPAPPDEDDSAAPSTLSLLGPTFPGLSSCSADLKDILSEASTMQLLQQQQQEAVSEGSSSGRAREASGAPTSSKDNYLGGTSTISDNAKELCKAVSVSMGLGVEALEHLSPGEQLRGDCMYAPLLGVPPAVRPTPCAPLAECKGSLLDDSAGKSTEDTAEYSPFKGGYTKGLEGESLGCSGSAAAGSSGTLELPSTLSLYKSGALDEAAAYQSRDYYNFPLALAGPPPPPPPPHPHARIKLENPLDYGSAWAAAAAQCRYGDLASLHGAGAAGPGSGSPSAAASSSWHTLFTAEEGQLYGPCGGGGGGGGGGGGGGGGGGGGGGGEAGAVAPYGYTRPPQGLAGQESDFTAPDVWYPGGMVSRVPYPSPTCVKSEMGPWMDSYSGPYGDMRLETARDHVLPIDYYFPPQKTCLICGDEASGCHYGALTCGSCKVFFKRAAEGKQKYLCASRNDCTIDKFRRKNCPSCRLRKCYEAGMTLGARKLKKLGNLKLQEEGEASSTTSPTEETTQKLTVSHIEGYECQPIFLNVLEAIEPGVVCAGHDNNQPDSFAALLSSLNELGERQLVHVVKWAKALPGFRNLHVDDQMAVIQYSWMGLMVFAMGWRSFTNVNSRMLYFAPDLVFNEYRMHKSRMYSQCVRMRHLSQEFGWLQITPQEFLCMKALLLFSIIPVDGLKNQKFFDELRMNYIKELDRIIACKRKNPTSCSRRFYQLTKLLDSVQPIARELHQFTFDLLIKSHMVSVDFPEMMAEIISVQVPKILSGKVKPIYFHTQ

With `CC(Cc1ccc(C(C)(C)C)cc1)CN1C[C@@H](C)O[C@@H](C)C1` (stereo not given in full), the AC50 (as a rule, the concentration giving half of the maximal activity seen) in test [1] was 11.3 µM (active); in test [2] it was 13.8 µM (active); in test [3], 0.0454 µM (active); in test [4] it was 0.316 µM (active); in [6] it was 39.5 µM (active); in test [7] it was 9.92 µM (active). In test [8], the AC50 was 0.053 µM (active). For the same compound, the call in test [5], in [9] and in test [10] was inactive.

For the compound `Cc1ncc(C[n+]2csc(CCO)c2C)c(N)n1`, in test [11], the compound was classed as inactive.

As for `O=c1c2ccccc2c(=O)c2c1cc(Cl)c1[nH]c3c([nH]c12)c(Cl)cc1c(=O)c2ccccc2c(=O)c13`, the result in test [11] and in [12] was inactive.

As for `O=S(=O)(c1ccccc1)c1ccccc1`, the AC50 in test [13] is 8.45 µM (active). For the same compound, the result in test [12] was inactive.

In the case of `CC1CCCC1.[C-]#[O+].[C-]#[O+].[C-]#[O+].[Mn]`, the concentration at half-maximal activity (AC50) in test [14] is 26.4 µM (active). For the same compound, the compound was called inactive in test [15] and in test [16].

In the case of `[CH3][Sn]([CH3])([Cl])[Cl]`, the result in [17] and in [18] was inactive.

As for `CC(C)[C@@H](C(=O)O[C@@H](C#N)c1cccc(Oc2ccccc2)c1)c1ccc(Cl)cc1`, the compound was classed as inactive in [17], in test [19] and in test [18].

Turning to `CCOC(=O)NC(=S)Nc1ccccc1NC(=S)NC(=O)OCC`, the AC50 in test [17] is 6.55 µM (active); in [14], 16 µM (active). Further, the call in [16] was inactive.

With `C=CC(=O)OCC(CC)CCCC` (stereo not given), the call in test [14], in [15], in [16] and in [12] was inactive.

Take `O=P(O)(Oc1ccccc1)Oc1ccccc1`: the result in [9] and in [10] was inactive.

For the compound `c1ccc(P(c2ccccc2)c2ccccc2)cc1`, the AC50 is 14.9 µM (active) in test [19] and 40.2 µM (active) in [14]. For the same compound, the call in test [18] and in [16] was inactive.

`CC(C)CCCCCCCOC(=O)c1ccccc1C(=O)OCCCCCCCC(C)C`: in [12], the compound was called inactive.

As to `CCc1cccc(C)c1N(C(=O)CCl)[C@@H](C)COC`, the concentration at half-maximal activity (AC50) in test [13] is 4.35 µM (active); in test [17], 5.91 µM (active). Besides, the result in [19] was inactive.

As to `O=C(NCNC(=O)NC1C(=O)NC(=O)N1CO)NC1C(=O)NC(=O)N1CO` (stereo not given), the call in test [1] was inactive. The AC50 in [20] was 50 µM (active).

As for `CC(C)(O)C#N`, in [14], the concentration at half-maximal activity (AC50) was 36.7 µM (active). Moreover, the call in test [15] and in test [16] was inactive.

The record behind these values is PubChem BioAssay (EPA / NIEHS).
